PubChem BioAssay

Assays:
[1] = biological target: Tumor necrosis factor receptor superfamily member 10B (Homo sapiens) (UniProt O14763); test: viability loss of caspase-8 NB7 cells with TRAIL – with/without TRAIL, luminescence panel, confirmation (AID 651596); settings: NB7 neuroblastoma + caspase-8, TRAIL sensitization, NB7 Caspase-8, with TRAIL, mean of runs, at 10 µM, stronger effect = higher value
[2] = as above; settings: NB7 neuroblastoma + caspase-8, without TRAIL, NB7 Caspase-8, without TRAIL, mean of runs, at 10 µM

Sequence of Tumor necrosis factor receptor superfamily member 10B (Homo sapiens) (O14763 whole entry, looked up): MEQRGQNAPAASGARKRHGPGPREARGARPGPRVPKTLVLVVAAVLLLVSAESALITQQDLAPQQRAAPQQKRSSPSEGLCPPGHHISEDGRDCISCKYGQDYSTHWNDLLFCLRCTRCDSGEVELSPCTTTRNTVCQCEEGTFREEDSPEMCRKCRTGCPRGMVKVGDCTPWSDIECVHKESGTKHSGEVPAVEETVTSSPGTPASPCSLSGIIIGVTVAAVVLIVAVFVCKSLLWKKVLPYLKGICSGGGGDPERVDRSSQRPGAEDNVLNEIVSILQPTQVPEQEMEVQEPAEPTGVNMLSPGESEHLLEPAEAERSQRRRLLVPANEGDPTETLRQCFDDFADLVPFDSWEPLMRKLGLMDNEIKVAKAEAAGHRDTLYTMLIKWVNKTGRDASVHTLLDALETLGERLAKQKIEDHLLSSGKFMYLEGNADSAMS

Row | Structure (SMILES) | activity [1] [%] | activity [2] [%]
1 | O=C(Nc1c(Cl)cc2c(c1Cl)Cc1cc([N+](=O)[O-])ccc1-2)C(Cl)Cl | 89.3 | 94.9
2 | CC(=O)Nc1cc(-c2cccc(C(=O)NCCN(C)C)c2)cn2c(-c3cccc(C(F)(F)F)c3)cnc12 | 65.3 | 89.8
3 | O=C(O)c1ccc(N/N=C/c2cc3cc4c(cc3nc2Cl)OCCO4)cc1 | 96.3 | 95.3
4 | C=C1C(=O)C23CCC4C(C)(C(=O)OC)CCCC4(C)C2CCC1(O)C3 (stereo not drawn) | 95.6 | 98.7
5 | Cc1ccc(-c2cc(C(=O)N3CCOCC3)no2)cc1 | 69.7 | 65.2
6 | Cc1nn(-c2ccccc2Cl)c(Cl)c1/C=N/Nc1cccc(C(=O)O)c1 | 68.9 | 62.9
7 | Cc1ccc(C(=O)O/N=C(\N)c2ccc(Br)cc2)cc1C | 82.5 | 88.2
8 | CCOC(=O)c1c(C)nc2c3ccccc3ccn12 | 51.9 | 58.9
9 | O=C(Oc1c(CN2CCOCC2)cc(Cl)c2cccnc12)c1ccc(F)cc1 | 53.5 | 56.1
10 | Nc1ccccc1C=C1Cc2ccccc2C1=O | 58.5 | 50
11 | C/C(=N\Nc1nc(C)cc(-c2ccccc2)n1)c1cccc(N)c1 | 41.5 | 32.7
12 | O=C(COc1cc(F)ccc1[N+](=O)[O-])Nc1cc(S(=O)(=O)N2CCCC2)ccc1Cl | 26.4 | 2.77
13 | CCOc1ccc2nc(N3C(=O)CNC3=S)sc2c1 | 65.2 | 60.6
14 | Cc1ccc2nc(-c3ccc(NC(=O)CCS(=O)(=O)c4ccccc4)cc3)sc2c1 | 87.5 | 86.9
15 | CC(/C=N/NC(=O)c1ccco1)=C\c1ccccc1 | 73.5 | 71.2
16 | CCOc1ccc(OCC(=O)N(CCC2=CCCCC2)c2c(N)n(Cc3ccccc3)c(=O)[nH]c2=O)cc1 | 48.6 | 1.7
17 | COc1ccc(/C=C/C(=O)NC(=S)Nc2ccccn2)cc1 | 29 | 37.3
18 | COc1cc(/C=C2\Oc3ccc(C#Cc4ccc(O)cc4)cc3C2=O)cc(OC)c1 | 80.5 | 83.2
19 | CC(C)Nc1ccc(-n2nc3ccccc3[n+]2[O-])cc1 | 62.5 | 61
20 | COc1ccc(NC(=O)c2cc([N+](=O)[O-])ccc2O)cc1 | 89.8 | 88.2
21 | Oc1ccccc1-c1n[nH]c(-c2ccccc2O)n1 | 47.8 | 48.6
22 | COc1cccc(-c2nnc(-c3ccc(C)o3)o2)c1 | 64.9 | 65.2

Row | Structure (SMILES) | activity [1] [%] | activity [2] [%]
23 | c1ccc(CSc2ccc(-c3ccco3)nn2)cc1 | 57.6 | 45.9
24 | C/C(=N\NC(=O)c1cccc(O)c1)c1cccc(NC(=O)c2ccc(F)cc2)c1 | 74.5 | 77.4
25 | Cc1ccc(C2=NN(C(=O)CCl)C(c3cccs3)C2)o1 (stereo not drawn) | 99.6 | 99.1
26 | O=C1C(=Cc2ccc(F)cc2)CCc2ccccc21 | 82.8 | 76.7
27 | Cc1nn(-c2ccccc2)c(C)c1/C=N/NC(=O)c1cc(C23CC4CC(CC(C4)C2)C3)[nH]n1 | 74.1 | 60
28 | COc1ccccc1NC(CC(=O)c1ccccc1)C(=O)OCC(=O)c1ccc(F)cc1 (stereo not drawn) | 69.5 | 65.9
29 | CC(/C=N/NC(=O)c1nn(C)c(C)c1Br)=C\c1ccccc1 | 72.4 | 74.6
30 | C=C1C(=O)c2sccc2C(c2ccc(OC)c(OC)c2)C1COC(C)=O (stereo not drawn) | 98.2 | 99.2
31 | Cc1cccc(-n2ncc3c(N4CCCC4)ncnc32)c1 | 75.4 | 73.6
32 | N#Cc1cc2c(nc1SCC(=O)Nc1nccs1)CCCCC2 | 67.8 | 69.2
33 | Cn1c(-c2ccccc2)cc2onc(-c3ccccc3)c2c1=O | 85.5 | 85.7
34 | Cc1ccc(NC(=O)c2ccccc2)s1 | 40.7 | 32
35 | CC(C)(C)c1ccc(C(=O)Nc2cnccn2)cc1 | 78.5 | 82.2
36 | Cn1c(NC(=O)c2ccc(F)cc2)nc2ccccc21 | 45.1 | 57.1
37 | O=C(CCl)N(O)c1ccc(C=Cc2ccccc2)cc1 | 40 | 53.7
38 | Nc1c(-c2cccs2)cnc2c(-c3ccc(F)cc3)cnn12 | 57.5 | 48.8
39 | CCc1ccc(/C=N/NC(=O)c2ccccn2)cc1 | 83.9 | 73
40 | O=C(Nc1cnn(C23CC4CC(CC(C4)C2)C3)c1)c1cnn2c(C(F)(F)F)cc(-c3ccco3)nc12 | 76.4 | 70.3
41 | C/C(Cn1nnc([N+](=O)[O-])n1)=N\NC(=O)c1ccc(O)cc1 | 50.4 | 48.3
42 | Cc1ccc(-n2cc(C(=O)c3ccccc3O)cn2)cc1 | 52 | 38.6
43 | Cc1ccc(-c2nc(-c3ccncc3)no2)c(Cl)c1 | 63 | 57.1
44 | Cc1cccnc1NC(=O)c1sc2ccccc2c1Cl | 33.3 | 23.5
